KKLEB tox – cytotoxicity in KKLEB CF airway cells, primary screen, cytotoxicity control for CF NF-kB inhibitor project, cell-based, uHTS, fluorescence assay plates. actives 0.36% (n = 360,000). activity change (cytotoxicity), % at 5 µM. KKLEB CF airway cells viability, ATPlite luminescence, overnight; hits give low values; cells stimulated with P. aeruginosa culture filtrate;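 active = corrected activity change at or below -50% at 5 µM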
HIF-2a inh – HIF-2a reporter inhibitors, primary screen, luminescence, 786-0 RCC cells | actives 0.72% (n = 360,000) | inhibition, % at 18.8 µM | 786-0 RCC cells HIF-2a reporter, luciferase luminescence, overnight;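 active = inhibition of the luminescence signal of 40% or more relative to plate controls, in a single-dose primary screen at 18.75 µM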
LGR2 inh – inhibitors of bursicon-induced LGR2 CRE-luciferase signal, primary screen, cell-based, HEK293, CRE-luciferase reporter, bursicon stimulation; Drosophila bursicon receptor LGR2 (rickets); bursicon-stimulated, 4 h; inhibition, % at 9.99 µM; actives 0.35% (n = 380,000); AID 720647, 2013;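 active = drop in luminescence signal, shown as inhibition above about 50% in the replicate tests, limit read from the data, passing the limit was not always enough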;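 note: agonist challenge used bursicon conditioned medium at about half maximal strength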
iPSC survival up – enhancers of single-cell hiPSC survival, primary screen, ATPlite luminescence. 100% = ROCK inhibitor wells, 0% = DMSO. survival enhancement, % at 20 µM. actives 0.044% (n = 360,000). AID 602274, 2012; in the data active = survival enhancement above about 18%;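 note: cells exposed to compounds for 16 hours before the ATP read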
CF NFkB block – inhibitors of PAF-induced NF-kB signaling, primary screen, cell-based, GFP fluorescence, uHTS | KKLEB NF-kB-GFP reporter, GFP fluorescence overnight | AID 588850, 2011 | inhibition, % at 5 µM | actives 0.86% (n = 360,000);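 active = at least 50% inhibition at 5 µM, scaled per plate between neutral and stimulator controls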;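 note: PAF is a Pseudomonas aeruginosa culture filtrate used as stimulus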
TWEAK-Fn14 inh – inhibitors of TWEAK-Fn14 signaling, primary screen, luciferase reporter cells, uHTS; TWEAK-stimulated Fn14 reporter cells, luciferase luminescence, 8 h; inhibition, % at 10 µM; actives 2% (n = 360,000); AID 1159606, 2016; in the data active = inhibition above about 50%
Mdm2 MdmX conf – retested Mdm2-MdmX interaction blockers, confirmation, cell-based, luminescence, single concentration, set 2 | AID 504601, 2011 | actives 99% (n = 740) | inhibition, % at 8 µM | shares compounds with HIF-2a inh | SaOS-2 split-luciferase Mdm2/MdmX complementation;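 active = mean inhibition of the luminescence signal across two replicates at or above 26 percent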
Target sequence (O15151 whole entry, looked up): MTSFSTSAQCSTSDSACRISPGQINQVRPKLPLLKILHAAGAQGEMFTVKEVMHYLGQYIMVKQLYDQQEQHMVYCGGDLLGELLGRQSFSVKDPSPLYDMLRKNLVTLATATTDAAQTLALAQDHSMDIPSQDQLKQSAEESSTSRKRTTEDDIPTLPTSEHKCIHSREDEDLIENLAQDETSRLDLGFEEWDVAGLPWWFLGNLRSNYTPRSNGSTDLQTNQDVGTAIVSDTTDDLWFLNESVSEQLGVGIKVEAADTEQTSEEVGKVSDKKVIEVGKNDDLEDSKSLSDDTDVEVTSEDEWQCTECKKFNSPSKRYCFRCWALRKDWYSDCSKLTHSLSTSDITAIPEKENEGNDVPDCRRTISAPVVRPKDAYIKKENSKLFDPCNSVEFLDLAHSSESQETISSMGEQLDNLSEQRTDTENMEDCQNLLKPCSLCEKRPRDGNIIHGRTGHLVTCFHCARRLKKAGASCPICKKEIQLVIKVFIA
Target sequence (Q00987 whole entry, looked up): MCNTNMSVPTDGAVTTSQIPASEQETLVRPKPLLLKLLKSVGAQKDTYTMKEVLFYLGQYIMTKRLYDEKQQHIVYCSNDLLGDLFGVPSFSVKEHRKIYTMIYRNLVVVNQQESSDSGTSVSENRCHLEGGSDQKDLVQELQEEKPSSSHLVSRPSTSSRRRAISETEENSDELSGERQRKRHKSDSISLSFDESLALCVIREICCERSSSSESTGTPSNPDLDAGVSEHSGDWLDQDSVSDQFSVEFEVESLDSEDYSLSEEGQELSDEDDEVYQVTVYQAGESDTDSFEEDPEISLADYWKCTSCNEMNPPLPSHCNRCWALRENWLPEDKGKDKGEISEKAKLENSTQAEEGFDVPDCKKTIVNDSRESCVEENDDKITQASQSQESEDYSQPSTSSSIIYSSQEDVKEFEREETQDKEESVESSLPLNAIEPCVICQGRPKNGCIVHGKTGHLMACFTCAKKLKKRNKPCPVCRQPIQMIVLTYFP
HIF-2a inh conf – HIF-2a reporter inhibitor retest, confirmation, luminescence, 786-0 RCC cells; AID 651580, 2012; HIF-2a luciferase reporter luminescence, overnight; inhibition, % at 18.8 µM; actives 56% (n = 1,800); shares compounds with HIF-2a inh;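 active = mean inhibition across four replicates of at least 40 percent at the single tested concentration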
HIF-1a cs – HIF-1a luciferase reporter signal reduction – MiaPaCa-2 cells, single concentration, counter-screen for HIF-2a inhibitor project, confirmation; shares compounds with HIF-2a inh; MiaPaCa-2 HIF-1a luciferase reporter, desferoxamine, overnight; inhibition, % at 18.8 µM; actives 72% (n = 1,800); AID 651589, 2012;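 active = mean inhibition of the reporter signal across four replicates at the single tested dose of 50% or more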
Each line names hits and unclear results; the compound was inactive in the other large screens (follow-up assays come after a bar, where shown). An excerpt weighted towards active compounds, which were near 2.3% of everything screened.

CO[C@@H]1CN(C)C(=O)c2cc(NS(=O)(=O)CC(F)(F)F)ccc2OC[C@@H](C)N(C(=O)c2ccc3c(c2)OCO3)C[C@@H]1C	none (no result: KKLEB tox, HIF-2a inh, iPSC survival up, CF NFkB block, TWEAK-Fn14 inh)
COc1ccc2c(c1)c1ccc3c(c1n2C)C(=O)C=CC3=O	HIF-2a inh 78, iPSC survival up 28 | Mdm2 MdmX conf 102
COc1ccc(NC(=O)N(C)C[C@H]2OCCCC[C@@H](C)Oc3ccc(NS(=O)(=O)c4ccc(OC)cc4)cc3C(=O)N([C@H](C)CO)C[C@@H]2C)cc1	none (no result: KKLEB tox, HIF-2a inh, iPSC survival up, CF NFkB block, TWEAK-Fn14 inh)
COc1ccc(NC(=O)Nc2cccc(OC)c2)cc1	none (no result: LGR2 inh)
O=C(/C(=C/c1ccc(Cl)cc1)c1nc2ccccc2[nH]1)c1ccccc1	KKLEB tox -82.1, HIF-2a inh 91.1, CF NFkB block 89.3, TWEAK-Fn14 inh 79.4 (no result: LGR2 inh) | Mdm2 MdmX conf 102.7 | HIF-2a inh conf 43.3 | HIF-1a cs 105.5
CCCn1nc([N+](=O)[O-])c(C(C#N)c2nc3ccccc3s2)c(Cl)c1=O (stereo not drawn)	KKLEB tox -55, HIF-2a inh 52, TWEAK-Fn14 inh 77 | Mdm2 MdmX conf 100
Cc1cc(O)c(C(C)C)cc1NC(=O)Nc1ccc([N+](=O)[O-])cc1	none (no result: LGR2 inh)
Cc1cnc(NC(=O)c2ccc3c(c2)OCCO3)s1	KKLEB tox -58, HIF-2a inh 77, LGR2 inh 96, TWEAK-Fn14 inh 103 | HIF-2a inh conf 90 | HIF-1a cs 80
Cc1ccc(C)c(OCc2ccc(C(=O)NN)o2)c1	HIF-2a inh 40 | HIF-2a inh conf inactive | HIF-1a cs inactive
CCOC(=O)N1CCC(NC(=O)c2cc3cc4cc(OC)ccc4nc3o2)CC1	none (no result: LGR2 inh)
Cc1ccc2nc(-c3ccc(NC(=O)Cc4cccs4)cc3)[nH]c2c1	none
C=CC[n+]1c(-c2ccc(OC)cc2)csc1NNC(=O)Nc1ccccc1	none
CCOc1ccc2nc(C)cc(Nc3ccc4c(c3)OCCO4)c2c1	HIF-2a inh 45.4 (no result: LGR2 inh) | HIF-2a inh conf inactive | HIF-1a cs inactive
Cc1ccc(-c2cnc3c(c2)C(=O)N([C@@H](C)CO)C[C@H](C)[C@@H](CN(C)S(C)(=O)=O)O3)cc1	none (no result: KKLEB tox, HIF-2a inh, iPSC survival up, CF NFkB block, TWEAK-Fn14 inh)
Clc1ccc2c(c1)-c1ccccc1C1=NCCN12	HIF-2a inh 45.0 | HIF-2a inh conf inactive | HIF-1a cs 103.9
Nc1ccc2oc(-c3cc(Br)ccc3Cl)nc2c1	HIF-2a inh 61 (no result: LGR2 inh) | HIF-2a inh conf 90 | HIF-1a cs inactive
CCCN(C)C[C@H]1Oc2cc(C3=CCCC3)ccc2S(=O)(=O)N([C@@H](C)CO)C[C@@H]1C	none (no result: KKLEB tox, HIF-2a inh, iPSC survival up, CF NFkB block, TWEAK-Fn14 inh)
COc1ccc(C(=O)N/C(=C\c2ccco2)C(=O)OCc2ccco2)cc1	none
O=C1c2ccccc2C(=O)c2c(Nc3ccc(CCO)cc3)ccc(O)c21	none
Cc1sc2ncnc(N3CCC(C(=O)NNC(=O)COc4ccccc4Cl)CC3)c2c1C	none
CO[C@H]1CN(C)C(=O)c2ccc(NC(=O)C3CC3)cc2OC[C@H](C)N(Cc2cccc(F)c2)C[C@H]1C	none (no result: KKLEB tox, HIF-2a inh, iPSC survival up, CF NFkB block, TWEAK-Fn14 inh)
Cc1noc(C)c1NC(=O)N(C)C[C@H]1Oc2ccc(NC(=O)Nc3cccc4ccccc34)cc2C(=O)N([C@H](C)CO)C[C@H]1C	none (no result: KKLEB tox, HIF-2a inh, iPSC survival up, CF NFkB block, TWEAK-Fn14 inh)
CCC(=O)N1[C@@H]2Cn3c(cccc3=O)[C@H]1[C@@H](C(=O)NC1CCCC1)[C@@H]2CO	none (no result: KKLEB tox, HIF-2a inh, iPSC survival up, CF NFkB block, TWEAK-Fn14 inh)
O=C(C[C@H]1C=C[C@@H](NC(=O)c2ccccn2)[C@H](CO)O1)NCc1cccc(F)c1	none (no result: KKLEB tox, HIF-2a inh, iPSC survival up, CF NFkB block, TWEAK-Fn14 inh)
Cc1ccc(C(=O)Nc2ncc([N+](=O)[O-])s2)cc1	HIF-2a inh 53, TWEAK-Fn14 inh 100 (no result: LGR2 inh) | HIF-2a inh conf 80 | HIF-1a cs 93
CC(=O)Nc1ccc(-c2csc(NC(=O)C3CC(=O)N(c4ccc5c(c4)OCCO5)C3)n2)cc1 (stereo not drawn)	none
N#CCc1ccc(NC(=O)/C=C/c2ccc([N+](=O)[O-])o2)cc1	HIF-2a inh 65, TWEAK-Fn14 inh 61 (no result: LGR2 inh) | HIF-2a inh conf 48 | HIF-1a cs 105
CCCn1c(C)cc(C(=O)CN2C(=O)c3ccccc3S2(=O)=O)c1C	HIF-2a inh 91.3, LGR2 inh 56.4 | HIF-2a inh conf 95.3 | HIF-1a cs 94.5
O=C(C[C@H]1C[C@@H]2c3cc(NC(=O)c4ccc5c(c4)OCO5)ccc3O[C@@H]2[C@@H](CO)O1)NCc1ccc(Cl)cc1	none (no result: KKLEB tox, HIF-2a inh, iPSC survival up, CF NFkB block, TWEAK-Fn14 inh)
Nc1nc(N)nc(-c2cccc([N+](=O)[O-])c2)n1	none
Cc1nc(SCC(=O)Nc2nc3ccccc3s2)c(C#N)c(C)c1C	HIF-2a inh 89.0, LGR2 inh 92.8, TWEAK-Fn14 inh 106.8 | Mdm2 MdmX conf 101.2 | HIF-2a inh conf 94.8 | HIF-1a cs 104.8
CCCCn1c(=N)n(CC(=O)c2ccc(Br)s2)c2ccccc21	HIF-2a inh 50.4 | Mdm2 MdmX conf 103.2 | HIF-2a inh conf inactive | HIF-1a cs 98.5
CCSc1ncc(Cl)c(C(=O)Nc2ccccc2F)n1	none (no result: LGR2 inh)
O=C(C[C@H]1C[C@H](C(=O)N2CCCCC2)[C@@]2(CCc3ccccc3)c3[nH]c4ccc(Cl)cc4c3CCN2C1=O)NCCCn1ccnc1	HIF-2a inh 76.3 | HIF-2a inh conf inactive | HIF-1a cs 98.5
Cc1cc(Nc2ccc([N+](=O)[O-])cc2)c2ccccc2n1	none (no result: LGR2 inh) | Mdm2 MdmX conf 103.0
Cc1noc(C)c1NC(=O)Nc1ccc2c(c1)C(=O)N([C@H](C)CO)C[C@H](C)[C@H](CN(C)C(=O)Nc1ccc3c(c1)OCO3)OCCCC[C@@H](C)O2	none (no result: KKLEB tox, HIF-2a inh, iPSC survival up, CF NFkB block, TWEAK-Fn14 inh)
CCCNC(=O)C[C@@H]1CC[C@H]2[C@H](COc3ccc(NC(=O)c4cc(F)cc(F)c4)cc3C(=O)N2C)O1	none (no result: KKLEB tox, HIF-2a inh, iPSC survival up, CF NFkB block, TWEAK-Fn14 inh)
C/C(=N\NC(=O)c1ccncc1)c1cccs1	none
CS(=O)(=O)c1ccc(-c2cn3cc(C(=O)O)ccc3n2)cc1	HIF-2a inh 47.7, LGR2 inh 76.9 | HIF-2a inh conf 45.8 | HIF-1a cs inactive
C/C(=N/NC(=O)c1cc(C2CC2)[nH]n1)c1cccs1	HIF-2a inh 48.6, TWEAK-Fn14 inh 88.7 (no result: LGR2 inh) | HIF-2a inh conf 67.5 | HIF-1a cs inactive
